# ChEMBL document CHEMBL2218924, “A broad activity screen in support of a chemogenomic map for kinase signalling research and drug discovery” (Biochem J, 2013)
# Target: LIM domain kinase 1 (Homo sapiens) (UniProt P53667)
# Conditions: at 10 µM
# Chain of LIM domain kinase 1 (Homo sapiens) (P53667 whole entry, looked up, the tested form may be a part): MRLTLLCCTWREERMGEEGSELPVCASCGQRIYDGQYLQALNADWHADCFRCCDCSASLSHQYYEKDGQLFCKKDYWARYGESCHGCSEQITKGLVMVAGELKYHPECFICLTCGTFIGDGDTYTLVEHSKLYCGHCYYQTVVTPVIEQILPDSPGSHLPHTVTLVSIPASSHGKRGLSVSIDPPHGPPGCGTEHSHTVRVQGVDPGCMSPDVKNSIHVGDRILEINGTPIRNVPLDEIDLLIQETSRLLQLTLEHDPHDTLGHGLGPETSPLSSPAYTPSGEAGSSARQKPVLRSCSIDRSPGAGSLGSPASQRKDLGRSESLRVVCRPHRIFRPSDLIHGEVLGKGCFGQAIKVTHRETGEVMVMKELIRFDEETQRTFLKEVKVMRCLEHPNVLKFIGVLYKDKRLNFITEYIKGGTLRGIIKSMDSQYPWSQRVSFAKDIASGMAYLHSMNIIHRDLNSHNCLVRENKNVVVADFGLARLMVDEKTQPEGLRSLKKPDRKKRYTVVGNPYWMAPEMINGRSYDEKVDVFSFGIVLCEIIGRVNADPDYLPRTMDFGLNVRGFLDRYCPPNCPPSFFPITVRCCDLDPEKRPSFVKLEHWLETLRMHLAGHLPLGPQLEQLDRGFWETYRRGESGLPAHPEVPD
row,SMILES,residual activity [%]
1,CCN(CC)CCCCN1c2ccccc2Oc2ccc(Cl)cc21,98
2,O=C1NC(=O)c2cc(Nc3ccc(F)cc3)c(Nc3ccc(F)cc3)cc21,91
3,COc1cccc(-c2cc(=O)c3ccccc3o2)c1N,93
4,Cc1cccc(-c2[nH]c(C(C)(C)C)nc2-c2ccc3c(c2)OCO3)n1,95
5,c1ccc(-c2n[nH]c3c2oc2ccccc23)cc1,64
6,N#C/C(=C(\N)Sc1ccc(N)cc1)c1ccccc1C(F)(F)F,85
7,CC(=O)c1ccc(N2CCOCC2)cc1O,83
8,COc1cc2ncnc(Nc3ccc(O)c(Br)c3)c2cc1OC,49
9,O=C1Nc2cc(Br)ccc2/C1=C1/Nc2ccccc2/C1=N\O,49
10,COc1cc2ncnc(Nc3ccc(NC(=O)c4ccccc4)cc3)c2cc1OC,56
11,Nc1cccc(-c2cc3c(Oc4cccc(O)c4)ncnc3[nH]2)c1,4
12,CCC(=O)Nc1ccc2ncnc(Nc3cccc(Br)c3)c2c1,76
13,CCN(CC)C(=O)c1ccc(Nc2nc(OCC3CCCCC3)c3nc[nH]c3n2)cc1,10
14,CN(C)CCCn1cc(C2=C(c3c[nH]c4ccccc34)C(=O)NC2=O)c2ccccc21,73
15,O=C1Nc2ccccc2/C1=C1/Nc2ccccc2/C1=N\OCCC(O)CO (stereo unspecified),33
16,CC[n+]1c(/C=C/N(C)c2ccccc2)n(-c2ccccc2)c2ccc(-c3nc4ccccc4s3)cc21,96

row,SMILES,residual activity [%]
1,CC(C)n1cnc2/c(=N/c3cccc(Cl)c3)nc(NCCO)[nH]c21,80
2,Oc1ccc(-c2nc(-c3ccc(F)cc3)c(-c3ccncc3)[nH]2)cc1,69
3,CC(=O)O/N=C1\C(=C2\C(=O)Nc3cc(Br)ccc32)Nc2ccccc21,50
4,O=C1NC(=O)c2c1c1c3ccccc3[nH]c1c1[nH]c3cc(Br)ccc3c21,76
5,CNc1cc2c(Nc3cccc(Br)c3)ncnc2cn1,43
6,CO[C@H]1C[C@@H]2CC[C@@H](C)[C@@](O)(O2)C(=O)C(=O)N2CCCC[C@H]2C(=O)O[C@H]([C@H](C)C[C@@H]2CC[C@@H](O)[C@H](OC)C2)CC(=O)[C@H](C)/C=C(\C)[C@@H](O)[C@@H](OC)C(=O)[C@H](C)C[C@H](C)/C=C/C=C/C=C/1C,91
7,Cn1cc(/C=C2\C(=O)Nc3ccc(S(N)(=O)=O)cc32)c2ccccc21,53
8,CO[C@H]1[C@@H](OC)C[C@H](C)[C@@H](OC)C2=CC(=O)C=C(NC(=O)/C(C)=C/C=C/[C@H](OC)[C@@H](OC(N)=O)/C(C)=C/[C@@H]1C)C2=O,90
9,N#Cc1cnc2cnc(NCc3cccnc3)cc2c1Nc1ccc(F)c(Cl)c1,27
10,O=[N+]([O-])c1ccc(-c2nc(-c3ccc(F)cc3)c(-c3ccncc3)[nH]2)cc1,90
11,Oc1ccc(Nc2nc(-c3ccc(Cl)cc3)cs2)cc1,102
12,C[C@@H](N)[C@H]1CC[C@H](C(=O)Nc2ccncc2)CC1,89
13,c1ccc2c(-c3ccncc3)c[nH]c2c1,64
14,Cc1cc(Nc2nc(-c3ccccc3)nc3ccccc23)n[nH]1,18
15,COc1cc2ncnc(Nc3ccc(Oc4ccccc4)cc3)c2cc1OC,34
